# Compound activity: PubChem BioAssay, National Center for Advancing Translational Sciences (NCATS)
# Sfp PPTase inh – qHTS Assay for Inhibitors of Bacillus subtilis Sfp phosphopantetheinyl transferase (PPTase) | 4'-phosphopantetheinyl transferase ffp (Bacillus subtilis), Q9F4F7 | Biochemical Sfp PPTase activity, qHTS | Potency, µM, inactives show largest response in the series, negative = inhibition, usual class: inhibitors | actives 3.5% (n = 310,000);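 further: the enzyme is Sfp with the accession as filed and its product quenches rhodamine fluorescence; 0% = enzyme reaction without inhibitor and -100% = no enzyme wells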
#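 Fluorescence-quenching assay with 15 nM Sfp, 5 uM rhodamine-CoA and 12.5 uM BHQ-2-labelled ybbR peptide in pH 7.6 Hepes/MgCl2 buffer. Enzyme was pre-incubated with compound for 15 min at room temperature. Rate was taken from the 30-min fluorescence change (525/598 nm).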
# NPSR antagonist – qHTS Assay for Antagonists of the Neuropeptide S Receptor: cAMP Signal Transduction; Potency, µM (series often up to 38.3 µM), without a hit: top-dose activity change, negative = inhibition, actives largely listed as inhibitors; actives 1% (n = 220,000); CHO-NPSR cells, cAMP TR-FRET, antagonist mode; further: on the % scale 0 is the no-effect control and ±100 the full control effect; nearly all actives have a fitted effect of over 50% in size
# Target sequence (Q6W5P4 whole entry, looked up): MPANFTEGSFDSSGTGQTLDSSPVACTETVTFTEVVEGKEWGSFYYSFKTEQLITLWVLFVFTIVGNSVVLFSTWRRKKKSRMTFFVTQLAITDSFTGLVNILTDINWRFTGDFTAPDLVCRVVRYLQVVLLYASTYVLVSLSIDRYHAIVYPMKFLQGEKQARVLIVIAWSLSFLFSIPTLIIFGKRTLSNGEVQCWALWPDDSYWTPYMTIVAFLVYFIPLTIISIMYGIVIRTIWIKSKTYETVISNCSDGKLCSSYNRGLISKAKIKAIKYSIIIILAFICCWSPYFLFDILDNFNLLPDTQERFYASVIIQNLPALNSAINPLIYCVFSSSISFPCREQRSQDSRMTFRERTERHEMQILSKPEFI
# Epigenetic derep – Quantitative High-Throughput Screen for Regulators of Epigenetic Control; actives 0.2% (n = 280,000); murine LDR cells, GFP reporter derepression, 30 h; Potency, µM (doses to about 53.9 µM), for inactives: at the highest dose GFP activation, hits mostly activators; AID 1865, 2009; further: % of control where 0% means no effect; nearly all actives have a fitted effect of over 60% in size
#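 GFP-positive cell count by laser-scanning cytometry (objects 20–120 um) after 30 h, 37 C compound exposure of murine LDR cells; reporter is CMV-GFP integrated at a silenced locus, inducible by HDAC or DNMT inhibitors.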
# IMPase Li inh – qHTS Assay for Identifying the Cell-Membrane Permeable IMPase Inhibitors: Potentiation with Lithium; CHO-M1 cells, IP1 TR-FRET (IP-One), carbachol + lithium; Potency, µM (top dose mostly 59.4 µM), inactives show at the highest dose activity, negative = IMPase inhibition, actives largely listed as inhibitors; actives 0.35% (n = 210,000); AID 1457, 2008;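 further: IP1 builds up when IMPase is blocked and the TR-FRET signal falls; plate controls were basal vehicle for no effect and high inhibitor control for full effect; nearly all actives have a fitted effect of over 50% in size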
#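 Concentration–response in CHO-M1 cells, lithium-potentiated; 30 min at 37C. IP1 detected by competitive TR-FRET after 10 min lysis at RT. Hill-fitted AC50.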
# KAT2A inh – qHTS Assay for Inhibitors of GCN5L2 | Histone acetyltransferase KAT2A (Homo sapiens), Q92830 | GCN5L2 HAT assay, ThioGlo1 CoA-SH fluorescence | Potency, µM (doses to about 58.9 µM), inactives show top-dose activity change, negative = inhibition, actives largely listed as inhibitors | actives 0.21% (n = 390,000); further: on the % scale 0 is the no-effect control and ±100 the full control effect
#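 Preincubate 20nM GCN5L2 with compound 15 min, RT → add 50uM ThioGlo1 + 75uM H3(1-25) + 70uM acetyl-CoA → read fluorescence 0 and 20 min. Primary qHTS; fluorescent artifacts likely.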
# KDM4E inh – qHTS Assay for Inhibitors of Human Jumonji Domain Containing 2E (JMJD2E) | Potency, µM (highest dose often 57.1 µM), without a hit: at the highest dose activity change, negative = inhibition, most hits filed as inhibitors | JMJD2E catalytic domain, FDH-coupled NADH fluorescence (FDH is formaldehyde dehydrogenase) | AID 2147, 2009 | actives 1.6% (n = 230,000) | Lysine-specific demethylase 4E (Homo sapiens), B2RXH2; active means well fitted inhibition curve with a large enough effect, not every such curve was filed as active; inconclusive means small, poorly fitted or top-dose-only effect, or another doubt; inactive means no such curve, though single readings can be large or run the other way;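 further: 0% = wells with enzyme and -100% = buffer wells without enzyme; nearly all actives have a fitted effect of over 50% in size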
# Target sequence (B2RXH2 1-337 limits assumed): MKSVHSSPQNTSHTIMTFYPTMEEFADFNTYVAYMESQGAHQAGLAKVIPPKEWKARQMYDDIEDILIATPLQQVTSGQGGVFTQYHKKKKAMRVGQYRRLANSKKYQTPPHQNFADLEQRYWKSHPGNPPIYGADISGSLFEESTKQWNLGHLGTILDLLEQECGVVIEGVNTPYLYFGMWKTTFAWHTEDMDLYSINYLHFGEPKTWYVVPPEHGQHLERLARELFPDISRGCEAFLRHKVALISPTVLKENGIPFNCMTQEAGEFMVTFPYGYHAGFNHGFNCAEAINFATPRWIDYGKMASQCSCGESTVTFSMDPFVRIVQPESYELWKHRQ
# Active calls of the source: *; ? = inconclusive; . = no result shown; ! = not active in a repeat; [ ] = remark or other dose. Rows were chosen to be rich in hits. Some 3.6% of all compounds tested hit in one or more screens of this group. Unless noted, the call rests on the fitted dose curve; in most records, active means well fitted curve in the direction sought with a large enough effect; inconclusive means small, poorly fitted or top-dose-only effect, or another doubt; inactive means no such curve, though single readings can be large; an effect the other way counts as inactive or inconclusive. Potency means the concentration at half of the fitted maximal effect.
SMILES,Sfp PPTase inh,NPSR antagonist,Epigenetic derep,IMPase Li inh,KAT2A inh,KDM4E inh
NC(N)=N/N=C/c1ccc(OCc2ccccc2)c(OCc2ccccc2)c1,56.2µM*,.,.,.,-2.3%,.
Cc1ccc(-c2nc3sc(C(N)=O)c(N)c3c3c2CCCC3)cc1,39.8µM*,-13.3%,-1.8%,11.2µM*,-25.6%,0.5%
Cc1ccc(-c2nn(-c3ccccc3)cc2CNCc2ccccc2)cc1,17.8µM*,?,15.2%,6.6%,-12.4%,-28.9%
CCOC(=O)C1(C)C=C(Nc2ccc(O)cc2)C(=O)N1c1ccc(O)cc1 (centres undefined),50.1µM*,-4.4%,7.1%,10.0%,-1.2%,-0.4%
Cc1ccc(C(=O)c2oc3ccccc3c2NC(=O)c2cc(=O)c3cc(C)ccc3o2)cc1,.,.,-1.9%,.,-8.8%,.
CC(C)N(Cc1cc2ccccc2[nH]c1=O)C(=O)c1ccco1,50.1µM*,7.9%,-5.8%,-8.2%,-2.2%,?
CC12CC[C@@](C(=O)O)(C(=O)C1=O)C2(C)C,3.1%,.,0.0%,7.3%,.,2.9%
Cc1ccccc1C(=O)Nc1nc(-c2ccc(Br)cc2)ns1,.,.,1.1%,.,-8.3%,.
Clc1ccc(-c2noc(-c3cccnc3N3CCN(c4ccccc4)CC3)n2)cc1,.,.,-2.0%,.,0.0%,.
CCOC(=O)C1=C([Si](C)(C)C)c2ccccc2N(S(=O)(=O)C(F)(F)F)C1C(=O)OCC (centres undefined),-10.5%,.,-3.4%,30.6%,?,.
CC[C@@]12CCCN3CCc4c(n(c5ccccc45)[C@](O)(C(=O)OC)C1)[C@H]32,7.1%,.,-1.4%,12.9%,12.6µM*!,-20.4%
COc1ccc(-c2noc(-c3ccc(N4CCCCC4C)c([N+](=O)[O-])c3)n2)cc1OC (centres undefined),.,.,4.5%,.,-12.9%,.
Cc1nnc(NC(=O)CSc2nnc(-c3ccco3)n2C(C)C)s1,4.6%,.,.,.,-5.4%,.
Cc1cccc(NCc2ccc(O)c3ncccc23)c1C,27.0%,-17.0%,9.6%,-2.8%,0.0%,-14.3%
Cc1nn2c(NCCCN3CCOCC3)c3c(nc2c1-c1ccccc1)CCC3,-4.4%,?,0.7%,-26.2%[38.3 µM],-2.4%,?
CC1(C)c2ccccc2N2CC(=O)NC21/C=C/c1ccco1 (centres undefined),3.16µM*,-12.9%[46.1 µM],-4.1%,.,-1.0%,-20.8%
[O-][n+]1onc2c1CCC(=N/O)/C2=N\Nc1ccccc1,31.6µM*,?,9.4%,.,?,14.2%
S=C(c1ccc(Br)cc1)N1CCCC1,-11.2%,.,.,.,1.2%,.
COc1ccc(/C=C2\SC(=O)NC2=S)cc1OC,25.1µM*,-20.1%,0.0%,16.6%,-3.6%,-28.2%
CN(C)c1ncnc2ccc(-c3ccc4c(c3)OCO4)cc12,10.6%,.,.,-13.5%,-9.0%,.
CCc1ccc(N2CSC3=C(C#N)C(c4cccs4)CC(=O)N3C2)cc1 (centres undefined),2.51µM*,11.0%[46.1 µM],-1.1%,-13.5%[38.3 µM],?,?
Cc1ccc(S(=O)(=O)N2CCN(Cc3ccccc3C(F)(F)F)CC2)cc1,?,-16.1%[46.1 µM],-1.3%,8.6%[38.3 µM],1.58µM*,-26.2%
CN(C)c1ccc(CNC(=O)C2CCCN(S(=O)(=O)c3ccc4c(ccn4C)c3)C2)cc1 (centres undefined),.,.,0.0%,.,-2.3%,.
CC[C@@]1([C@@H]2O[C@@H]([C@H]3O[C@@](O)(CO)[C@H](C)C[C@@H]3C)C[C@@H]2C)CC[C@@H]([C@]2(C)CCC3(C[C@H](O)[C@@H](C)[C@@H]([C@@H](C)[C@@H](OC)[C@H](C)C(=O)O)O3)O2)O1 (some centres undefined),12.9%,.,.,.,-12.6%,.
N#CCC(=O)N/N=C/c1c(-c2ccccc2)n(-c2ccccc2)c2ccccc12,56.2µM*,.,.,.,-6.2%,.
SMILES,Sfp PPTase inh,NPSR antagonist,Epigenetic derep,IMPase Li inh,KAT2A inh,KDM4E inh
C[C@H]1[C@H](C)CC[C@]2(C(=O)O)CC[C@]3(C)C(=CCC4[C@@]5(C)CC[C@H](O)C(C)(C)[C@@H]5CC[C@]43C)[C@H]12 (some centres undefined),44.8%,.,2.8%,20.1%,.,-9.0%
O=C(Nc1ncc([N+](=O)[O-])s1)c1cccc([N+](=O)[O-])c1,12.1%,5.01µM*,-0.9%,.,-18.6%,6.3%
CCc1ccc2nc(N(CCCN(C)C)C(=O)c3ccc(S(=O)(=O)N(C)C4CCCCC4)cc3)sc2c1,44.7µM*,.,.,.,-19.5%,.
Cc1ccccc1-c1nnnn1C1CCS(=O)(=O)C1 (centres undefined),-7.3%,17.1%,0.0%,7.3%,-2.9%,2.3%
Cc1cccc(NC(=O)CCC(=O)N/N=C/c2cc([N+](=O)[O-])ccc2O)c1,12.6%,2.8%,-1.1%,-0.3%,-4.8%,10µM*
CN(C)S(=O)(=O)c1cccc(-n2sc3ccccc3c2=O)c1,1.58µM*,-16.2%,-0.6%,7.4%,1.58µM*,3.55µM*
O=C(/C=C/c1ccccc1)c1ccc(NC2=NCCCS2)cc1,-13.5%,-53.4%,0.3%,7.1%,-9.9%,-3.5%
Cc1nc2c(c(=O)n1Cc1ccccc1Cl)c1nc3ccccc3nc1n2Cc1ccco1,2.82µM*,12.6µM*,7.6%,30.0%[38.3 µM],?,?
COc1cccc(C2CC(=O)NC(SC)=C2C#N)c1 (centres undefined),1.5%,1.6%[46.1 µM],-3.2%,-1.2%[38.3 µM],-7.1%,-2.5%
Cc1ccc(NC(=S)NNC(=O)c2nn(C)cc2Cl)cc1,11.2%,-4.8%[46.1 µM],-1.6%,-0.1%[38.3 µM],-7.5%,20µM*
O=C(CSc1nc2ccccc2c(=O)n1Cc1ccco1)c1ccc(F)cc1,31.6µM*,9.1%[7.67 µM],-0.3%,20.2%[38.3 µM],1.6%,-13.6%
O=C(O)c1ccncc1.O=C(O)c1ccncc1.[Cl][Pt]([Cl])([Cl])[Cl],.,.,.,-4.5%,.,.
O=C(Oc1ccc(Br)cc1C(=S)N1CCCC1)c1ccccc1F,44.7µM*,-8.5%,0.0%,-3.2%,-5.7%,-17.1%
O=c1ccc(=O)n(-c2ccccc2)[nH]1,50.1µM*,9.7%,0.9%,.,-9.3%,-0.5%
COCCNC(=S)NNc1ccccc1[N+](=O)[O-],10µM*,-4.7%,-4.8%,7.8%,2.9%,-13.1%
O=C(Oc1ccc(Br)cc1C(=S)N1CCOCC1)c1ccc([N+](=O)[O-])cc1[N+](=O)[O-],50.1µM*,.,.,.,-6.4%,.
COc1cc(/C=N/n2cnn(Cc3ccccc3Cl)c2=S)cc(OC)c1OC,?,-47.6%,-0.4%,25.9%,-14.1%,-5.5%
CC1=NOC2(C1)N(C)c1ccccc1C2(C)C (centres undefined),-10.7%,-11.6%[46.1 µM],-6.3%,3.6%[38.3 µM],-3.9%,?
CN(C)c1ncc2nc(-c3cc(F)cc(F)c3)c(=O)n(C[C@H]3CCCO3)c2n1,7.0%,.,.,3.0%,4.2%,.
Cn1c(SCC(=O)NCc2ccco2)nnc1-c1c[nH]c2ccccc12,-3.0%,-8.6%[46.1 µM],-0.2%,-5.1%[38.3 µM],-12.8%,3.3%
N#CC(C#N)=C(N)/C(C#N)=C/c1cc(O)c(O)c(O)c1,39.8µM*,.,0.8%,-21.2%,-9.5%,.
